# Reference: PubChem BioAssay (NCATS)
# Records with an inconclusive call do not appear. A call without a number means that no potency is given here. Calls of active or inactive are those of the source. Calls come from the whole dose curve; as a rule, active = well fitted curve in the direction sought with a large enough effect; inconclusive = small, poorly fitted or top-dose-only effect, or another doubt; inactive = no such curve, though single readings can be large; an effect the other way counts as inactive or inconclusive.
# Columns and labels:
# [1] = qHTS of pediatric cancer cell lines to identify multiple opportunities for drug repurposing: Primary screen for TC32 cells (AID 1347089); note: nearly all actives have a fitted effect of over 60% in size
# Method in brief: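 TC32 cells, 500-1,000/well in growth medium, compound-treated 48 h at 37 °C; viability from CellTiter-Glo luminescence. Primary screen: MIPE 11-point (0.78 nM–46 µM final), NPC 8-point (0.59 nM–46 µM final); confirmatory at 11-point dilutions.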
# [2] = qHTS of pediatric cancer cell lines to identify multiple opportunities for drug repurposing: Primary screen for A673 cells (AID 1347092); note: potency is the fitted concentration of half-maximal effect; nearly all actives have a fitted effect of over 45% in size
# Method in brief: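 A673 cells (500-1,000 cells/well) were treated 48 hours at 37 degrees C with compounds at 11-point (0.78 nM to 46 µM) or 8-point (0.59 nM to 46 µM) dilutions. Viability read by CellTiter-Glo luminescence; concentration-response curves fitted.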
# [3] = qHTS of pediatric cancer cell lines to identify multiple opportunities for drug repurposing: Primary screen for SK-N-MC cells (AID 1347093); note: potency is the fitted concentration of half-maximal effect
# Method in brief: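 Metabolically active cells were quantified by ATP-dependent luminescence (CellTiter-Glo, 15 min at room temperature) following 48 h treatment. Cells had been plated at 500-1,000 per well and settled for 5 h beforehand.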
# [4] = qHTS of pediatric cancer cell lines to identify multiple opportunities for drug repurposing: Primary screen for BT-37 cells (AID 1347094); note: series mostly up to about 57 µM
# Method in brief: (§1)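 Readout: CellTiter-Glo luminescence, 48 h treatment. Controls DMSO (neutral) and bortezomib 2.3 µM final (positive). Potency and efficacy taken from primary-screen concentration-response curves.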
# [5] = qHTS of pediatric cancer cell lines to identify multiple opportunities for drug repurposing: Primary screen for SJ-GBM2 cells (AID 1347091)
# Method in brief: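 Cell viability, CellTiter-Glo luminescence; 500-1,000 cells/well, 8- or 11-point titration, 48 h compound exposure at 37 degrees C, 5% CO2. Controls: DMSO neutral, bortezomib 2.3 µM final as positive.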
# [6] = qHTS of pediatric cancer cell lines to identify multiple opportunities for drug repurposing: Primary screen for NB-EBc1 cells (AID 1347095); note: potency is the fitted concentration of half-maximal effect
# Method in brief: as §1
SMILES,Potency [1],Potency [2],Potency [3],Potency [4],Potency [5],Potency [6]
C[C@@H]1CN(Cc2ccc(F)cc2)[C@@H](C)CN1C(=O)c1cc2c(C(=O)C(=O)N(C)C)cn(C)c2cc1Cl,inactive,14.8 µM (active),0.0372 µM (active),inactive,,
Clc1ccc(Nc2nnc(Cc3ccncc3)c3ccccc23)cc1,inactive,,2.35 µM (active),,inactive,inactive
N#CC[C@H](C1CCCC1)n1cc(-c2ncnc3[nH]ccc23)cn1,inactive,23.5 µM (active),23.5 µM (active),,inactive,inactive
Cc1ccc(NC(=O)c2cccc(C(C)(C)C#N)c2)cc1Nc1ccc2ncn(C)c(=O)c2c1,inactive,14.8 µM (active),18.7 µM (active),,,5.26 µM (active)
